From PubChem BioAssay come the findings set out here.

Each structure is given as a SMILES string. Active and inactive are the calls of the source. Unless noted, no rule for the calls is given here.

Experiment [1] has as its system XIP peptide (Xip251-270) binding. The experiment can be described thus: small-molecule binders of XIP peptide, primary screen, biochemical, small-molecule microarray, fluorescence 635/667 nm, 0.1 µg/mL protein (AID 1182). The note with it: fluorescent protein binding, 635 nm, higher = more signal, called active from +8 up or from −8 down.
Another experiment concerns XIP peptide (Xip251-270). The experiment can be described thus: small-molecule binders of XIP peptide, primary screen, biochemical, small-molecule microarray, fluorescence 635/667 nm, 0.5 µg/mL protein (AID 1183). The note with it: small-molecule microarray binding, fluorescence 635 nm; higher = more signal.
Experiment [2] is described as follows: Plasmodium falciparum growth inhibition, primary screen, strain 3D7, DAPI fluorescence, 100 nL (AID 1184).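 Also: parasites grown inside human red blood cells in medium with human serum.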 The conditions noted are these: P. falciparum 3D7 growth, 3 d, higher = more signal.
Experiment [3] deals with Homeobox protein Hox-A13 (Mus musculus) (UniProt Q62424). The experiment can be described thus: inhibitors of HoxA13-DNA binding, primary screen, biochemical, fluorescence polarization, labeled oligonucleotide (AID 1185). The note with it: 15 min, higher = more signal, called active from +8 up or from −8 down. (In general: Fluorescence polarisation rises when a labelled molecule tumbles more slowly, as on binding a larger partner.)
Homeobox protein Hox-A13 (Mus musculus), sequence (Q62424 whole entry, looked up): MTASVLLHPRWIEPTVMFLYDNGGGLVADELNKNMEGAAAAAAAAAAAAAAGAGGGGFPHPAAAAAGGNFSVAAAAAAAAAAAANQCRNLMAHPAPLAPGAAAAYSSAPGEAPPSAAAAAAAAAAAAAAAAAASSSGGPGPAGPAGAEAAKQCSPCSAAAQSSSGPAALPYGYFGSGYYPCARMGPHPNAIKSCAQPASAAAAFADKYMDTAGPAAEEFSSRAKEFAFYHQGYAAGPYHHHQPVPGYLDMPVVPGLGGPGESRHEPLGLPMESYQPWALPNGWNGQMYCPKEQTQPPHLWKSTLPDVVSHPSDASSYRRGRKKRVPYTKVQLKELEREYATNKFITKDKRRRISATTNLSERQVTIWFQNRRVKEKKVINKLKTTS

Experiment [4] is described as follows: inhibitors of hydroxyurea-induced Chk1 phosphorylation, primary screen, imaging, HeLa, phospho-Chk1 antibody, percent positive cells (AID 1186). The conditions noted are these: hydroxyurea-induced phospho-Chk1 immunofluorescence imaging, higher = more signal.
Experiment [5] in a line: inhibitors of hydroxyurea-induced Chk1 phosphorylation, primary screen, imaging, HeLa, phospho-Chk1 nuclear intensity (AID 1187). The conditions noted are these: hydroxyurea-induced phospho-Chk1 immunofluorescence imaging, higher = more signal.

Consider `COc1ccccc1CN1C(=O)c2ccccc2[C@@H](C(=O)NCCN2CCOCC2)[C@@H]1c1ccc(CO)cc1`, for which the composite z-score is -0.0758 (inactive) in experiment [1] and 0.853 in the experiment with XIP peptide (Xip251-270). The z-score in experiment [2] was -1.86; in experiment [3], -4.64 (inactive); in experiment [4], 0.193 (inactive); in experiment [5], 0.531 (inactive).
As for `CCOC(=O)C[C@H]1[C@H](OC(=O)c2ccc(C(=O)c3ccccc3)cc2)[C@@H](NC(=O)C2CCCCC2)c2cc(OCCCO)ccc2N1C(=O)c1ccccc1`, the results for the composite z-score (in experiment [1]; in the experiment on XIP peptide (Xip251-270)) were -0.373 (inactive) and 0.186, respectively. Further, the z-score in experiment [2] was 0.863; in experiment [3], -2.97 (inactive); in experiment [4] it was 0.454 (inactive); in experiment [5], 0.0465 (inactive).
Regarding `COCCOC(=O)N1C(=O)[C@@]2(c3cc(C#CC4=CCCCC4)ccc31)[C@H](C(=O)NC[C@H](O)c1ccccc1)[C@H]1C(=O)O[C@H](c3ccccc3)[C@H](c3ccccc3)N1[C@@H]2c1ccc(O)cc1`, the composite z-score in experiment [1] is 0.304 (inactive); in the experiment with XIP peptide (Xip251-270), 0.744. For the same compound, the z-score in experiment [2] is -1.39; in experiment [3], -0.485 (inactive); in experiment [4] it was 0.279 (inactive); in experiment [5], 0.475 (inactive).
As to `O=C/C=C/c1ccc2c(c1)OCO2`, the results for the composite z-score (in experiment [1]; in the experiment with XIP peptide (Xip251-270)) were -0.316 (inactive) and -0.232, respectively. The z-score in experiment [2] was 0.775; in experiment [3] it was 1.04 (inactive); in experiment [4], 0.284 (inactive); in experiment [5], 0.774 (inactive).
Turning to `COCCOC(=O)N1C(=O)[C@@]2(c3cc(C#CCNC(N)=O)ccc31)[C@H](C(=O)N1CCc3cc(OC)c(OC)cc3C1)[C@H]1C(=O)O[C@H](c3ccccc3)[C@H](c3ccccc3)N1[C@@H]2c1ccc(OCCO)cc1`, the composite z-score is 0.034 (inactive) in experiment [1] and 0.616 with XIP peptide (Xip251-270). Besides, the z-score is -1.3 in experiment [2], 1.53 (inactive) in experiment [3], -0.184 (inactive) in experiment [4] and -0.0927 (inactive) in experiment [5].
With `COCCOC(=O)N1C(=O)[C@@]2(c3cc(C#CCNC(N)=O)ccc31)[C@H](c1ccc(OCCO)cc1)N1[C@H](c3ccccc3)[C@H](c3ccccc3)OC(=O)[C@H]1[C@@H]2C(=O)N1CCc2cc(OC)c(OC)cc2C1`, the figures for the composite z-score (in experiment [1]; with XIP peptide (Xip251-270)) were -0.254 (inactive) and 0.229, respectively. In addition, the z-score in experiment [2] is -0.605; in experiment [3] it was 1.91 (inactive); in experiment [4], -0.102 (inactive); in experiment [5], 0.15 (inactive).
As to `[N-]=[N+]=NCc1ccccc1C[C@@]1(C(=O)NCC(O)CO)N=C(c2ccc(OCCCO)cc2)O[C@@H]1c1ccccc1CN=[N+]=[N-]` (stereo partly specified), the composite z-score is -0.0479 (inactive) in experiment [1] and 0.748 with XIP peptide (Xip251-270). Besides, the z-score was -2.01 in experiment [2], -3.3 (inactive) in experiment [3], -0.0621 (inactive) in experiment [4] and 0.0477 (inactive) in experiment [5].
Turning to `O=C1N(CCS(=O)(=O)c2ccccc2)Cc2ccccc2C[C@]12N=C(c1ccc(OCCCO)cc1)O[C@@H]2c1ccccc1`, the composite z-score in experiment [1] was 0.194 (inactive); in the experiment on XIP peptide (Xip251-270) it was 0.789. In addition, the z-score in experiment [2] is -2.34; in experiment [3], -2.61 (inactive); in experiment [4] it was -0.719 (inactive); in experiment [5], -0.709 (inactive).
Take `NCCCCCNC(=O)[C@H]1C[C@H]2C(=O)NCC(=O)N2[C@H]1c1cccc(OCCO)c1`: the composite z-score in experiment [1] was 0.228 (inactive); in the experiment with XIP peptide (Xip251-270), 0.781. The z-score in experiment [2] is 0.222; in experiment [3] it was -1.68 (inactive); in experiment [4] it was 0.0838 (inactive); in experiment [5], 0.179 (inactive).
With `O=C1OCC=C[C@H]2OC34C=CCN(c5ccc(Cl)cc5)C(=O)[C@H]3N(CCCCCCO)C(=O)[C@@H]4[C@@H]12` (stereo partly specified), the composite z-score in experiment [1] was -0.513 (inactive); in the experiment on XIP peptide (Xip251-270), -1.03. The z-score in experiment [2] was -0.358; in experiment [3] it was -4.21 (inactive); in experiment [4], -0.181 (inactive); in experiment [5], -0.0007 (inactive).
As to `O=C1OCCC=C[C@H]2OC34C=CCN(Cc5ccccc5)C(=O)[C@H]3N(CCCO)C(=O)[C@@H]4C12` (stereo partly specified), the composite z-score in experiment [1] was 0.17 (inactive); with XIP peptide (Xip251-270), -0.461. Also, the z-score is -2.21 in experiment [2], -4.21 (inactive) in experiment [3], -0.16 (inactive) in experiment [4] and -0.035 (inactive) in experiment [5].
On to `O=C1N(CCS(=O)(=O)c2ccccc2)Cc2ccccc2[C@H]2OC(c3ccc(OCCCO)cc3)=N[C@@]12CCS(=O)(=O)c1ccccc1`, for which the composite z-score in experiment [1] was 2.05 (inactive); in the experiment with XIP peptide (Xip251-270) it was 0.81. For the same compound, the z-score in experiment [2] was -2.09; in experiment [3], -0.483 (inactive); in experiment [4], -0.44 (inactive); in experiment [5] it was -0.346 (inactive).
For the compound `C=CC[C@]1(C(=O)N2CCOCC2)N=C(c2ccc(OCCCO)cc2)O[C@H]1c1ccccc1`, the values for the composite z-score (in experiment [1]; in the experiment on XIP peptide (Xip251-270)) were 0.661 (inactive) and 0.362, respectively. Besides, the z-score in experiment [2] is -0.887; in experiment [3], -6.82 (inactive); in experiment [4], -0.274 (inactive); in experiment [5] it was -0.217 (inactive).
Take `CC(C)N1C(=O)C[C@@](C(=O)NCc2ccccc2)(c2ccc([N+](=O)[O-])cc2)[C@H]1c1ccc(CO)cc1`: the composite z-score was 0.168 (inactive) in experiment [1] and 0.524 in the experiment on XIP peptide (Xip251-270). For the same compound, the z-score is -0.688 in experiment [2], -1.27 (inactive) in experiment [3], -0.293 (inactive) in experiment [4] and -0.128 (inactive) in experiment [5].
Take `C=C(COC)C(=O)CC[C@H](OC(C)=O)c1cccc(OCCO)c1`: the composite z-score in experiment [1] is 0.623 (inactive); with XIP peptide (Xip251-270), -0.762. Besides, the z-score in experiment [2] is -2.3; in experiment [3], -4.76 (inactive); in experiment [4], 0.305 (inactive); in experiment [5] it was -0.0656 (inactive).
As for `C=C(CCCC)C(=O)CC[C@H](OC(=O)c1cccnc1)c1cccc(OCCO)c1`, the composite z-score in experiment [1] was 0.179 (inactive); in the experiment with XIP peptide (Xip251-270) it was 0.143. Further, the z-score in experiment [2] was -3.03; in experiment [3], -4.56 (inactive); in experiment [4], -0.296 (inactive); in experiment [5], -0.249 (inactive).
Consider `CCC[C@@H]1C=C(C(=O)O)[C@H](c2ccc(C)cc2)N1S(=O)(=O)c1ccc(C)cc1`, for which the composite z-score is -0.0617 (inactive) in experiment [1] and 0.884 in the experiment with XIP peptide (Xip251-270). The z-score in experiment [2] was 0.977; in experiment [3], -3.27 (inactive); in experiment [4], 0.941 (inactive); in experiment [5] it was 1.34 (inactive).
As for `CC(C)Cc1ccc(CN2CC[C@@H](NS(=O)(=O)c3ccccc3)C2)cc1`, the values for the composite z-score (in experiment [1]; in the experiment on XIP peptide (Xip251-270)) were -0.479 (inactive) and 0.0054, respectively. Besides, the z-score in experiment [2] was -0.438; in experiment [3] it was -4.79 (inactive); in experiment [4] it was -0.853 (inactive); in experiment [5], -1.1 (inactive).
For `O=C1C2C=CC(C(O)c3ccc(B(O)O)cc3)N(Nc3ccccc3)C2C(=O)N1c1ccccc1` (stereo unspecified), the composite z-score in experiment [1] was 0.158 (inactive); with XIP peptide (Xip251-270) it was -0.197. Moreover, the z-score in experiment [2] was -0.545; in experiment [3] it was -3.99 (inactive); in experiment [4], -0.149 (inactive); in experiment [5], -0.329 (inactive).
In the case of `COCCCNC(=O)[C@@]1(c2ccc([N+](=O)[O-])cc2)CC(=O)N(CC23CC4CC(CC(C4)C2)C3)[C@@H]1c1ccc(CO)cc1`, the composite z-score in experiment [1] is 0.0335 (inactive); in the experiment on XIP peptide (Xip251-270), 0.697. The z-score was -0.0493 in experiment [2], -5.17 (inactive) in experiment [3], -0.687 (inactive) in experiment [4] and -0.404 (inactive) in experiment [5].
As to `O=C/C=C/c1ccc(Cl)cc1`, the figures for the composite z-score (in experiment [1]; in the experiment on XIP peptide (Xip251-270)) were -1.5 (inactive) and -0.314, respectively. For the same compound, the z-score was 0.364 in experiment [2], 0.168 (inactive) in experiment [3], -0.0674 (inactive) in experiment [4] and -0.659 (inactive) in experiment [5].
For `O=c1cccc(C=Cc2ccccc2)o1`, the composite z-score in experiment [1] is -0.707 (inactive); in the experiment with XIP peptide (Xip251-270) it was -0.764. Further, the z-score is -0.907 in experiment [2], -0.516 (inactive) in experiment [3], -0.0971 (inactive) in experiment [4] and -0.0437 (inactive) in experiment [5].
`O=C1O[C@H](c2ccccc2)[C@H](c2ccccc2)N2[C@H]1[C@@H](C(=O)Nc1nc3ccccc3s1)[C@]1(C(=O)Nc3ccccc31)[C@H]2c1ccc(O)cc1`: the results for the composite z-score (in experiment [1]; in the experiment on XIP peptide (Xip251-270)) were -0.0105 (inactive) and 0.143, respectively. In addition, the z-score in experiment [2] was -0.739; in experiment [3], -0.0851 (inactive); in experiment [4], 0.282 (inactive); in experiment [5] it was 0.134 (inactive).
As to `CC(C)N1C(=O)c2ccccc2[C@@H](C(=O)NCCCN(C)C)[C@@H]1c1ccc(CO)cc1`, the composite z-score in experiment [1] was -0.361 (inactive); with XIP peptide (Xip251-270) it was -0.428. The z-score in experiment [2] is -1.26; in experiment [3] it was -2.54 (inactive); in experiment [4], -0.0028 (inactive); in experiment [5], -0.321 (inactive).
Consider `COCCOC(=O)N1C(=O)[C@@]2(c3cc(C#CCNC(N)=O)ccc31)[C@H](c1ccccc1OCCO)N1[C@H](c3ccccc3)[C@H](c3ccccc3)OC(=O)[C@H]1[C@@H]2C(N)=O`, for which the composite z-score in experiment [1] is -0.0949 (inactive); in the experiment on XIP peptide (Xip251-270), 0.467. Further, the z-score is -0.585 in experiment [2], -2.6 (inactive) in experiment [3], 0.0842 (inactive) in experiment [4] and -0.266 (inactive) in experiment [5].
Consider `O=C(CCN1CCOCC1)c1cccc(O)c1`, for which the composite z-score is 1.55 (inactive) in experiment [1] and 0.421 in the experiment on XIP peptide (Xip251-270). Besides, the z-score in experiment [2] is -1.5; in experiment [3], -2.35 (inactive); in experiment [4] it was -0.111 (inactive); in experiment [5] it was 0.114 (inactive).
